Experimental data published in PubChem BioAssay (EPA / NIEHS).
Where “and” joins values, the source holds several entries; their conditions need not be identical. Equal values may be shown once. More than one record can exist for a structure, and the calls need not agree. Calls of active or inactive are those of the source. How the source made its calls: active means hit-call score of the fitted dose curve at least 0.9, where 1 is the maximum; inactive means score below 0.9.

Read-out: Matrix Metallopeptidase 1 (MMP1), MMP1 (gene 4312)
Experiment: BSK_MyoF_MMP1: BioMAP Diversity Plus: MyoF Assay for Matrix Metallopeptidase 1 (MMP1) Biomarker Activity (AID 2284268)
Settings: primary human lung fibroblasts
How it was run: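 ELISA readout of MMP1 in primary human lung fibroblast cultures, 24 h post-dosing. Gain of signal versus DMSO vehicle control defines activity. Parallel SRB staining (0.1% after 10% TCA fixation, 560 nm) flags overt cytotoxicity.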

Compound	outcome	AC50
CC(C)(C)C(=O)CC(=O)C(F)(F)C(F)(F)C(F)(F)F	inactive	–
O=C(O)C(F)(F)C(F)(F)OC(F)(F)F	inactive	–
OCC(F)(F)C(F)(F)C(F)(F)C(F)(F)C(F)(F)C(F)(F)F	inactive	47.9 µM (active)
FC(F)(F)C(F)(F)C(F)(F)C(F)(F)C(F)(F)C(F)(F)C(F)(F)Br	inactive	–
C=C(C)C(=O)OCC(F)(F)C(F)(F)C(F)(F)F	inactive	–
OCC(F)(F)C(F)(F)C(F)(F)C(F)(F)C(F)(F)C(F)F	inactive	–
C=CC(F)(F)C(F)(F)C(F)(F)C(F)(F)C(F)(F)C(F)(F)C(F)(F)C(F)(F)F	inactive	–
Cc1ccc(S(=O)(=O)OCC(F)(F)C(F)(F)C(F)(F)C(F)(F)C(F)(F)C(F)F)cc1	inactive	–
N=C(N)C(F)(F)C(F)(F)C(F)(F)C(F)(F)C(F)(F)C(F)(F)C(F)(F)F	inactive	–
CCO[Si](CCC(F)(F)C(F)(F)C(F)(F)C(F)(F)C(F)(F)C(F)(F)F)(OCC)OCC	inactive	–
FC(F)(F)C(F)(F)CNCC(F)(F)C(F)(F)F	inactive	–
C=CC(=O)OCC(F)(F)C(F)(F)C(F)(F)C(F)(F)COC(=O)C=C	inactive	–
FC(F)(F)C(F)(F)C(F)(F)C(F)(F)C(F)(F)C(F)(F)CC1CO1 (configuration not stated)	inactive	–
OCCCC(F)(F)C(F)(F)C(F)(F)F	inactive	–
O=C(Cl)C(F)(F)C(F)(F)C(F)(F)C(F)(F)C(F)(F)C(F)(F)C(F)(F)C(F)(F)F	inactive	–
O=C(O)C(F)(F)C(F)(F)C(F)(F)C(F)(F)C(F)(F)C(F)(F)C(F)(F)C(F)(F)Cl	inactive	51.5 µM (active)
FC(F)(F)C(F)(F)C(F)(F)C(F)(F)C(F)(F)CCI	inactive	–

Compound	outcome	AC50
O=C(O)C(F)(F)C(F)(F)C(F)(F)C(F)(F)C(F)(F)C(F)(F)C(F)(F)C(F)(F)C(F)(F)C(F)F	inactive	–
O=P(O)(O)OCCC(F)(F)C(F)(F)C(F)(F)C(F)(F)C(F)(F)C(F)(F)F	inactive	–
FC(F)(Br)C(F)(F)C(F)(F)C(F)(F)C(F)(F)C(F)(F)Br	inactive	–
OCC(F)(F)C(F)(F)C(F)(F)F	inactive	–
O=C(O)C(F)(F)C(F)(F)C(F)(F)C(F)(F)C(F)(F)C(F)(F)C(F)(F)C(F)(F)C(F)(F)C(F)(F)C(F)(F)C(F)(F)F	inactive	–
O=S(=O)(OCC(F)F)C(F)(F)F	inactive	–
FC(F)(F)C(F)(F)C(F)(F)CI	inactive	–
FC(F)(I)C(F)(F)C(F)(F)C(F)(F)I	inactive	52 µM (active) and 48.5 µM (active)
FC(F)(F)C(F)(F)C(F)(F)C(F)(F)C(F)(F)C(F)(F)C(F)(F)I	–	2.4 µM (active) and 2.55 µM (active)
OCCCC(F)(F)C(F)(F)C(F)(F)C(F)(F)C(F)(F)C(F)(F)C(F)(F)F	inactive	48 µM (active)
COC(=O)CCC(F)(F)C(F)(F)C(F)(F)C(F)(F)F	inactive	–
OCC(F)(F)C(F)(F)C(F)(F)C(F)F	inactive	–
FC1CC(F)(F)C(F)(F)C1(F)F (configuration not stated)	inactive	–
O=C(O)C(F)(F)C(F)(F)C(F)(F)C(F)(F)F	inactive	–
O=S(=O)(O)C(F)(F)C(F)(F)C(F)(F)C(F)(F)C(F)(F)C(F)(F)C(F)(F)F	inactive	–
O=C(CC(=O)C(F)(F)C(F)(F)F)C(F)(F)F	inactive	–
